Test results: the supplement of paper PMC7156485
± gives the standard deviation of the averaged measurements.

Columns and labels:
Details in all cases: concentration: 10 µM; 24 h
[1] = test system: HCC1569; experiment: cell number relative to DMSO (% of DMSO); higher = more cells (less growth inhibition / toxicity)
Summary of the method: (§1)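 In 384-well plates holding 800 HCC1569 or TDF cells per well in RPMI with 10% FBS, compounds were tested at 10 µM for 24 h at 37 °C in triplicate. Fixation used 3.7% formaldehyde. Staining used a rabbit anti-H1.0 antibody with an AlexaFluor 647 secondary, plus DAPI. Each value, H1.0 nuclear intensity or cell number, is a median of replicates shown as percent of the plate control, and HCC1569 values were smoothed for positional effects.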

[2] = test system: TDF; experiment: as above
Summary of the method: as §1

[3] = test system: TDF; experiment: H1.0 immunofluorescence intensity relative to DMSO (% of DMSO); higher = stronger H1.0 induction, active = 120 or more
Summary of the method: as §1

[4] = test system: HCC1569; experiment: H1.0 immunofluorescence intensity relative to DMSO (% of DMSO); higher = stronger H1.0 induction, active = 140 or more
Summary of the method: as §1
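Throughout, for H1.0 immunofluorescence intensity relative to DMSO: TDF is a line of transformed human dermal fibroblasts of mesenchymal origin.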
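Throughout, for cell number relative to DMSO: TDF denotes transformed human dermal fibroblasts of mesenchymal origin.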

Question: Which cell number [1] does the source give for `CNS(=O)(=O)Cc1ccc2[nH]cc(CCN(C)C)c2c1.O=C(O)CCC(=O)O` [Sumatriptan Succinate] here?
Answer: 98

Question: And the cell number [2]?
Answer: 106

Question: And the H1.0 immunofluorescence intensity [3]?
Answer: 90.9 (inactive)

Question: What about the H1.0 immunofluorescence intensity [4] of the same compound?
Answer: 114 (inactive)

Question: What does the source list for `O=c1c(O)c(-c2ccc(O)c(O)c2)oc2cc(O)ccc12` [Fisetin]?
Answer: cell number [1]: 95.8; cell number [2]: 95.8; H1.0 immunofluorescence intensity [3]: 96 (inactive); H1.0 immunofluorescence intensity [4]: 101 (inactive)

Question: Which cell number [1] does the source give for `CCCC(C(=O)OCCN(CC)CC)(c1ccccc1)c1ccccc1.Cl` [SKF-525A hydrochloride] here?
Answer: 94

Question: What about the cell number [2] of the same compound?
Answer: 100

Question: And the H1.0 immunofluorescence intensity [3]?
Answer: 88.8 (inactive)

Question: And the H1.0 immunofluorescence intensity [4]?
Answer: 102 (inactive)

Question: How did the cell number [1] turn out when `CS(=O)(=O)O.Cc1c(O)cccc1C(=O)NC(CSc1ccccc1)C(O)CN1CC2CCCCC2CC1C(=O)NC(C)(C)C` (configuration not stated) [Nelfinavir mesylate] was run?
Answer: 102

Question: What about the cell number [2] of the same compound?
Answer: 112

Question: And the H1.0 immunofluorescence intensity [3]?
Answer: 90.6 (inactive)

Question: What about the H1.0 immunofluorescence intensity [4] of the same compound?
Answer: 116 (inactive)

Question: Which cell number [1] does the source give for `COc1c(O)cc(O)c2c(=O)cc(-c3ccccc3)oc12` [Wogonin] here?
Answer: 100

Question: And the cell number [2]?
Answer: 98.7

Question: What about the H1.0 immunofluorescence intensity [3] of the same compound?
Answer: 91.2 (inactive)

Question: What about the H1.0 immunofluorescence intensity [4] of the same compound?
Answer: 85.8 (inactive)

Question: How did the cell number [1] turn out when `COc1ccc2[nH]c(I)c(CCNC(C)=O)c2c1` [2-Iodomelatonin] was run?
Answer: 100

Question: What about the cell number [2] of the same compound?
Answer: 111

Question: And the H1.0 immunofluorescence intensity [3]?
Answer: 92 (inactive)

Question: What about the H1.0 immunofluorescence intensity [4] of the same compound?
Answer: 93.2 (inactive)

Question: How did the cell number [1] turn out when `CC(C)CCN1c2nc(Nc3cc(F)c(O)c(F)c3)ncc2N(C)C(=O)C1C` (configuration not stated) was run?
Answer: 65

Question: What about the cell number [2] of the same compound?
Answer: 29.6

Question: And the H1.0 immunofluorescence intensity [3]?
Answer: 131 (active)

Question: What about the H1.0 immunofluorescence intensity [4] of the same compound?
Answer: 148 (active)

Question: Which results are given for `COc1ccc(-n2[nH]c3c(cnc4ccccc43)c2=O)cc1` [2-(4-methoxyphenyl)-1H-pyrazolo[4,3-c]quinolin-3(2H)-one]?
Answer: cell number [1]: 103; cell number [2]: 87.8; H1.0 immunofluorescence intensity [3]: 98.5 (inactive); H1.0 immunofluorescence intensity [4]: 93.6 (inactive)

Question: Which results are given for `O=C(O)C1CCCNC1` (racemic)?
Answer: cell number [1]: 109; cell number [2]: 103; H1.0 immunofluorescence intensity [3]: 97 (inactive); H1.0 immunofluorescence intensity [4]: 92.1 (inactive)

Question: What does the source list for `CC1OC(OC2C(Oc3cc(O)c4c(c3)OC(c3ccc(O)cc3)CC4=O)OC(CO)C(O)C2O)C(O)C(O)C1O` (configuration not stated) [Naringin]?
Answer: cell number [1]: 103; cell number [2]: 99; H1.0 immunofluorescence intensity [3]: 96.2 (inactive); H1.0 immunofluorescence intensity [4]: 86.1 (inactive)

Question: For `O=C(C1CCCCC1)N1CC(=O)N2CCc3ccccc3C2C1` (configuration not stated) [Praziquantel], which cell number [1] is on record?
Answer: 101 ± 4.6

Question: And the cell number [2]?
Answer: 103 ± 5.6

Question: What about the H1.0 immunofluorescence intensity [3] of the same compound?
Answer: 94.8 (inactive)

Question: What about the H1.0 immunofluorescence intensity [4] of the same compound?
Answer: 106 (inactive)

Question: `CC(c1cc2ccccc2s1)N(O)C(N)=O` (configuration not stated) [Zileuton] was tested. Which cell number [1] did it give?
Answer: 102

Question: And the cell number [2]?
Answer: 98.4

Question: And the H1.0 immunofluorescence intensity [3]?
Answer: 94.2 (inactive)

Question: And the H1.0 immunofluorescence intensity [4]?
Answer: 101 (inactive)

Question: How did the cell number [1] turn out when `O=C1Nc2cc(Br)ccc2C1=C1N=c2ccccc2=C1NO` [(2'Z,3'E)-6-Bromoindirubin-3'-oxime] was run?
Answer: 54.7

Question: And the cell number [2]?
Answer: 61.4

Question: And the H1.0 immunofluorescence intensity [3]?
Answer: 118 (inactive)

Question: And the H1.0 immunofluorescence intensity [4]?
Answer: 171 (active)

Question: For `C=CC1(C)CC(=O)C2(O)C(C)(O1)C(OC(C)=O)C(O)C1C(C)(C)CCC(O)C12C` (configuration not stated) [Forskolin], which cell number [1] is on record?
Answer: 89.77 ± 0.53

Question: What about the cell number [2] of the same compound?
Answer: 105 ± 3.9

Question: What about the H1.0 immunofluorescence intensity [3] of the same compound?
Answer: 88.8 (inactive)

Question: What about the H1.0 immunofluorescence intensity [4] of the same compound?
Answer: 96.6 (inactive)

Question: Which results are given for `Clc1ccc(CON=C(Cn2ccnc2)c2ccc(Cl)cc2Cl)c(Cl)c1` [Oxiconazole]?
Answer: cell number [1]: 99.8; cell number [2]: 101; H1.0 immunofluorescence intensity [3]: 98.4 (inactive); H1.0 immunofluorescence intensity [4]: 113 (inactive)

Question: Which cell number [1] does the source give for `COC1C(OC(=O)C=CC=CC=CC=CC(=O)O)CCC2(CO2)C1C1(C)OC1CC=C(C)C` (configuration not stated) [Fumagillin] here?
Answer: 104 ± 1.1

Question: What about the cell number [2] of the same compound?
Answer: 98.7 ± 8.4

Question: And the H1.0 immunofluorescence intensity [3]?
Answer: 98.9 (inactive)

Question: What about the H1.0 immunofluorescence intensity [4] of the same compound?
Answer: 91.2 (inactive)

Question: What does the source list for `Cc1ccccc1N1C(=O)c2cc(S(N)(=O)=O)c(Cl)cc2NC1C` (configuration not stated) [Metolazone]?
Answer: cell number [1]: 104; cell number [2]: 110; H1.0 immunofluorescence intensity [3]: 89.8 (inactive); H1.0 immunofluorescence intensity [4]: 91.1 (inactive)

Question: With `CN(C)CCCn1cc(C2=C(c3c[nH]c4ccccc34)C(=O)NC2=O)c2ccccc21` as the compound, how does the cell number [1] read?
Answer: 86.2

Question: What about the cell number [2] of the same compound?
Answer: 79.5

Question: And the H1.0 immunofluorescence intensity [3]?
Answer: 115 (inactive)

Question: And the H1.0 immunofluorescence intensity [4]?
Answer: 139 (inactive)

Question: Which cell number [1] does the source give for `CCCC[C@@H](C=O)NC(=O)[C@H](CC(C)C)NC(=O)[C@H](CC(C)C)NC(C)=O` here?
Answer: 47.1

Question: What about the cell number [2] of the same compound?
Answer: 32.2

Question: What about the H1.0 immunofluorescence intensity [3] of the same compound?
Answer: 160 (active)

Question: What about the H1.0 immunofluorescence intensity [4] of the same compound?
Answer: 150 (active)

Question: For `CC1(C)CCC2(C(=O)O)CCC3(C)C(=CCC4C5(C)CCC(O)C(C)(C)C5CCC43C)C2C1` (configuration not stated) [Oleanolic acid], which cell number [1] is on record?
Answer: 101

Question: And the cell number [2]?
Answer: 91.6

Question: And the H1.0 immunofluorescence intensity [3]?
Answer: 101 (inactive)

Question: And the H1.0 immunofluorescence intensity [4]?
Answer: 89.8 (inactive)

Question: For `CCCCCCC=CCCCCCCCCCC(=O)O` [11(E)-Octadecenoic acid], which cell number [1] is on record?
Answer: 101

Question: And the cell number [2]?
Answer: 99.5

Question: What about the H1.0 immunofluorescence intensity [3] of the same compound?
Answer: 105 (inactive)

Question: What about the H1.0 immunofluorescence intensity [4] of the same compound?
Answer: 103 (inactive)

Question: How did the cell number [1] turn out when `CCCCCC(O)C=CC1C(O)CC(O)C1CC=CCCCC(=O)O` (configuration not stated) [9a,11b Prostaglandin F2] was run?
Answer: 106

Question: What about the cell number [2] of the same compound?
Answer: 99.4

Question: What about the H1.0 immunofluorescence intensity [3] of the same compound?
Answer: 94.2 (inactive)

Question: What about the H1.0 immunofluorescence intensity [4] of the same compound?
Answer: 101 (inactive)

Question: Which cell number [1] does the source give for `CCC(C)C(=O)OC1CCC=C2C=CC(C)C(CCC3CC(O)CC(=O)O3)C21` (configuration not stated) [Mevastatin] here?
Answer: 100.8 ± 0.37

Question: And the cell number [2]?
Answer: 87.1 ± 6.8

Question: What about the H1.0 immunofluorescence intensity [3] of the same compound?
Answer: 123 (active)

Question: What about the H1.0 immunofluorescence intensity [4] of the same compound?
Answer: 95 (inactive)
